Where “and” joins values, the source holds several entries; their conditions need not be identical. Identical values can stand only once. The whole screen tested about 5,500 compounds, of which about 2,000 (36%) were called active. Roughly 18% stayed inconclusive and do not appear here. Cut-off read from the data, not from the text of the source: active = normalized growth mostly below about 0.91 (no sharp cut-off); inconclusive = no clear call, values can overlap the other calls; inactive = mostly above about 0.92. The list shows a part of the results.
Experiment: chemical genetic growth profiling, strain panel (AID 1159580);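 note: tested at 20 µM; growth read once vehicle control cultures reached saturation at 30 °C; 1 = growth at the plate median or of vehicle wells; lower values mean less growth of the strain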
Settings: growth OD
[1] = S. cerevisiae deletion strains, locus YAL013W, strain DEP1, active compounds read low
[2] = S. cerevisiae deletion strains, locus YNL153C, strain GIM3, active compounds read low
[3] = S. cerevisiae deletion strains, locus YPL241C, strain CIN2, active compounds read low

Measured: normalized growth

CC1CCN=C(N)S1 (stereo unspecified)
inactive: [1] 0.997 | S. cerevisiae deletion strains, locus YAL040C, strain CLN3, active compounds read low 0.98 | S. cerevisiae deletion strains, locus YER002W, strain NOP16, active compounds read low 1 | [2] 0.947 | S. cerevisiae deletion strains, locus YNL175C, strain NOP13, active compounds read low 0.991 | S. cerevisiae deletion strains, locus YNL197C, strain WHI3, active compounds read low 0.99 | S. cerevisiae deletion strains, locus YNL224C, strain SQS1, active compounds read low 1.02 | S. cerevisiae deletion strains, locus YOR083W, strain WHI5 (second series), active compounds read low 0.962 | [3] 0.978

CCC(C(N)=O)c1ccccc1 (stereo unspecified)
inactive: [1] 1.02 | S. cerevisiae deletion strains, locus YBR021W, strain FUR4, active compounds read low 1.04 | S. cerevisiae deletion strains, locus YBR229C, strain ROT2, active compounds read low 0.999 | S. cerevisiae deletion strains, locus YCL029C, strain bik1, active compounds read low 0.992 | S. cerevisiae deletion strains, locus YDL035C, strain GPR1, active compounds read low 1.03 | S. cerevisiae deletion strains, locus YDL074C, strain BRE1, active compounds read low 1.04 | S. cerevisiae deletion strains, locus YDL101C, strain DUN1, active compounds read low 1.01 | S. cerevisiae deletion strains, locus YDL134C, strain PPH21, active compounds read low 1 | S. cerevisiae deletion strains, locus YDL185W, strain tfp1, active compounds read low 0.997 | S. cerevisiae deletion strains, locus YDL192W, strain arf1, active compounds read low 1 | S. cerevisiae deletion strains, locus YDR101C, strain arx1, active compounds read low 0.986 | S. cerevisiae deletion strains, locus YDR150W, strain NUM1, active compounds read low 1 | S. cerevisiae deletion strains, locus YDR162C, strain NBP2, active compounds read low 1.03 | S. cerevisiae deletion strains, locus YDR318W, strain mcm21, active compounds read low 0.998 | S. cerevisiae deletion strains, locus YDR388W, active compounds read low 0.999 | S. cerevisiae deletion strains, locus YDR502C, strain sam2, active compounds read low 1.01 | S. cerevisiae deletion strains, locus YEL061C, strain CIN8, active compounds read low 1.02 | S. cerevisiae deletion strains, locus YER110C, active compounds read low 0.987 | S. cerevisiae deletion strains, locus YER155C, strain BEM2, active compounds read low 0.998 | S. cerevisiae deletion strains, locus YER167W, strain BCK2, active compounds read low 1.01 | S. cerevisiae deletion strains, locus YGL078C, strain dbp3, active compounds read low 1 | S. cerevisiae deletion strains, locus YGL086W, strain mad1, active compounds read low 0.997 | S. cerevisiae deletion strains, locus YGL248W, strain PDE1, active compounds read low 1 | S. cerevisiae deletion strains, locus YGR078C, strain PAC10, active compounds read low 1.03 | S. cerevisiae deletion strains, locus YGR135W, strain pre9, active compounds read low 1 | S. cerevisiae deletion strains, locus YGR229C, strain SMI1, active compounds read low 1.01 | S. cerevisiae deletion strains, locus YGR252W, strain gcn5, active compounds read low 1.11 | S. cerevisiae deletion strains, locus YHR030C, strain SLT2, active compounds read low 1.01 and 0.954 | S. cerevisiae deletion strains, locus YHR079C, strain IRE1 (second series), active compounds read low 0.99 | S. cerevisiae deletion strains, locus YHR079C, strain IRE1, active compounds read low 0.992 | S. cerevisiae deletion strains, locus YHR094C, strain hxt1, active compounds read low 0.982 | S. cerevisiae deletion strains, locus YHR129C, strain ARP1, active compounds read low 1 | S. cerevisiae deletion strains, locus YHR200W, strain rpn10, active compounds read low 1.01 | S. cerevisiae deletion strains, locus YIL066C, strain RNR3, active compounds read low 1.01 | S. cerevisiae deletion strains, locus YIL073C, strain SPO22, active compounds read low 0.946 | S. cerevisiae deletion strains, locus YIL125W, strain kgd1, active compounds read low 1.01 | S. cerevisiae deletion strains, locus YIR030C, strain dcg1, active compounds read low 0.998 | S. cerevisiae deletion strains, locus YJL095W, strain BCK1, active compounds read low 1.03 and 0.98 | S. cerevisiae deletion strains, locus YJL134W, strain LCB3, active compounds read low 1.01 | S. cerevisiae deletion strains, locus YJL168C, strain set2, active compounds read low 0.981 | S. cerevisiae deletion strains, locus YJL187C, strain SWE1 (second series), active compounds read low 1.01 | S. cerevisiae deletion strains, locus YJR043C, strain POL32, active compounds read low 1.04 | S. cerevisiae deletion strains, locus YJR066W, strain TOR1, active compounds read low 0.899 | S. cerevisiae deletion strains, locus YJR075W, strain HOC1, active compounds read low 1.01 | S. cerevisiae deletion strains, locus YKL009W, strain mrt4, active compounds read low 1.02 | S. cerevisiae deletion strains, locus YKL068W, active compounds read low 0.998 | S. cerevisiae deletion strains, locus YKL085W, strain MDH1 (second series), active compounds read low 1 | S. cerevisiae deletion strains, locus YKL085W, strain MDH1, active compounds read low 1 | S. cerevisiae deletion strains, locus YKL190W, strain CNB1, active compounds read low 1.02 | S. cerevisiae deletion strains, locus YKR001C, strain vps1, active compounds read low 0.989 | S. cerevisiae deletion strains, locus YLR039C, strain RIC1, active compounds read low 1.04 | S. cerevisiae deletion strains, locus YLR058C, strain SHM2, active compounds read low 1.01 | S. cerevisiae deletion strains, locus YLR102C, strain apc9, active compounds read low 0.983 | S. cerevisiae deletion strains, locus YLR113W, strain HOG1, active compounds read low 1.01 | S. cerevisiae deletion strains, locus YLR262C, strain YPT6, active compounds read low 1.04 | S. cerevisiae deletion strains, locus YLR268W, strain sec22, active compounds read low 1.01 | S. cerevisiae deletion strains, locus YLR330W, strain CHS5, active compounds read low 1.01 | S. cerevisiae deletion strains, locus YLR342W, strain FKS1 (second series), active compounds read low 1.02 | S. cerevisiae deletion strains, locus YLR371W, strain rom2, active compounds read low 0.984 | S. cerevisiae deletion strains, locus YLR418C, strain cdc73, active compounds read low 1.06 | S. cerevisiae deletion strains, locus YML016C, strain PPZ1, active compounds read low 1.01 | S. cerevisiae deletion strains, locus YML032C, strain rad52, active compounds read low 1.01 | S. cerevisiae deletion strains, locus YML124C, strain tub3, active compounds read low 0.994 | S. cerevisiae deletion strains, locus YMR078C, strain ctf18, active compounds read low 0.996 | S. cerevisiae deletion strains, locus YMR223W, strain ubp8, active compounds read low 0.986 | S. cerevisiae deletion strains, locus YMR263W, strain SAP30, active compounds read low 1.02 | S. cerevisiae deletion strains, locus YMR307W, strain GAS1, active compounds read low 1.1 | S. cerevisiae deletion strains, locus YNL067W, strain RPL9B, active compounds read low 1.04 | S. cerevisiae deletion strains, locus YNL128W, strain TEP1, active compounds read low 1.02 | [2] 1.01 | S. cerevisiae deletion strains, locus YNL183C, strain NPR1, active compounds read low 0.903 | S. cerevisiae deletion strains, locus YNL233W, strain BNI4, active compounds read low 1.01 | S. cerevisiae deletion strains, locus YNL250W, strain rad50, active compounds read low 1 | S. cerevisiae deletion strains, locus YNL271C, strain bni1, active compounds read low 1 | S. cerevisiae deletion strains, locus YNL298W, strain CLA4, active compounds read low 1.01 | S. cerevisiae deletion strains, locus YNL307C, strain MCK1, active compounds read low 1.01 | S. cerevisiae deletion strains, locus YNL322C, strain KRE1, active compounds read low 1.01 | S. cerevisiae deletion strains, locus YNR052C, strain pop2, active compounds read low 0.984 | S. cerevisiae deletion strains, locus YOL006C, strain TOP1, active compounds read low 1.06 | S. cerevisiae deletion strains, locus YOL012C, strain htz1 1.05 | S. cerevisiae deletion strains, locus YOL147C, strain pex11, active compounds read low 0.988 | S. cerevisiae deletion strains, locus YOR061W, strain CKA2, active compounds read low 1.01 | S. cerevisiae deletion strains, locus YOR069W, strain VPS5, active compounds read low 1.01 | S. cerevisiae deletion strains, locus YOR136W, strain idh2, active compounds read low 1 | S. cerevisiae deletion strains, locus YOR144C, strain elg1, active compounds read low 0.997 | S. cerevisiae deletion strains, locus YOR184W, strain ser1, active compounds read low 1 | S. cerevisiae deletion strains, locus YOR231W, strain MKK1, active compounds read low 0.95 | S. cerevisiae deletion strains, locus YOR316C, strain cot1, active compounds read low 0.988 | S. cerevisiae deletion strains, locus YPL055C, strain LGE1, active compounds read low 1.05 | [3] 1.01 | S. cerevisiae deletion strains, locus YPL256C, strain CLN2, active compounds read low 0.962 | S. cerevisiae deletion strains, locus YPR119W, strain clb2, active compounds read low 0.986 | S. cerevisiae deletion strains, locus YPR141C, strain kar3, active compounds read low 1.01 | S. cerevisiae deletion strains, locus YPR163C, strain tif3, active compounds read low 0.999 | S. cerevisiae deletion strains, locus YPR167C, strain met16, active compounds read low 0.999 | S. cerevisiae deletion strains, strain wtn01, active compounds read low 1 | S. cerevisiae strains, strain wild type, active compounds read low 1.01

Reference: PubChem BioAssay AID1159580 (chemical genetic matrix, 2015)
